Compounds with a hit are over-represented: about 3.1% of the library has one in this group of screens.
ERAP1 inh – human ERAP1 aminopeptidase inhibitors, primary screen, biochemical, single point, plate reader; recombinant ERAP1, Leu-AMC fluorescence, 60 min; inhibition, % at 10.7 µM; hit rate 0.15% among 340,000; AID 652197, 2013;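 active = mean replicate inhibition of at least 30%, or all replicates individually reaching that 30% level; inactive = mean below 30% and not every replicate reaching it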;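 note: 0% = neutral control wells and 100% = L-leucinethiol positive control wells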
FGF22 binding – binders of human FGF22 protein, primary screen, FGF22 synaptogenesis inhibitor project, biophysical, thermal shift, single point. Fibroblast growth factor 22 (Homo sapiens), Q9HCT0. recombinant FGF22 thermal shift, SYPRO orange fluorescence; percent of sucrose octasulfate shift, DMSO zero. activity (Tm shift, normalised), % at 9.99 µM. hit rate 1.5% among 340,000. AID 651658, 2012;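 active = mean Tm shift, scaled 0 neutral to 100 positive control, at about 1.3% or above, every replicate too, limit read from the data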
Casp6 inh – human caspase-6 inhibitors, primary screen, biochemical, VEID-R110 fluorescence, single point, set 2; P55212; purified caspase-6, Z-VEID-R110 cleavage fluorescence; inhibition, % at 12.5 µM; hit rate 0.53% among 350,000;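 active = mean inhibition across replicates at least about 35%, with every replicate also reaching that limit, limit read from the data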;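 note: 0% = median of neutral control wells and 100% = no fluorescence left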
SIRT5 inh – SIRT5 desuccinylase inhibitors, primary screen, biochemical, fluorescence imaging, single point, set 5; NAD-dependent protein deacylase sirtuin-5, mitochondrial (Homo sapiens), Q9NXA8; Purified SirT5, succinyl-peptide AMC, trypsin-coupled fluorescence; inhibition, % at 15 µM; hit rate 1.1% among 330,000; AID 652115, 2013; in the data active = inhibition above about 15%
Starred values were filed as active, the others as inactive; ! = a repeat was not active.

Screening C[C@@H]1CN([C@H](C)CO)C(=O)c2cc(NS(=O)(=O)c3ccc(Cl)cc3)ccc2O[C@@H](C)CCCCO[C@@H]1CN(C)C(=O)Cc1ccccc1 returned ERAP1 inh 6, FGF22 binding 0, Casp6 inh -2 and SIRT5 inh 1.
O=C(N/C(=C\c1ccc([N+](=O)[O-])cc1)C(=O)N1CCCCC1)c1ccccc1 was read as ERAP1 inh 8, FGF22 binding 43, Casp6 inh -1 and SIRT5 inh 16*.
Screening N#Cc1ccc(CO/N=C/c2ccccc2)cc1 returned ERAP1 inh -3, FGF22 binding 44*, Casp6 inh 0 and SIRT5 inh -1.
C[C@H](CO)N1C[C@H](C)[C@H](CN(C)S(=O)(=O)c2cccc(F)c2)Oc2ncc(-c3cc4ccccc4o3)cc2C1=O was read as ERAP1 inh 0, FGF22 binding -1, Casp6 inh -1 and SIRT5 inh 15*.
For Oc1cccnc1CCc1ccccc1 the results were ERAP1 inh 3, FGF22 binding 0, Casp6 inh -5 and SIRT5 inh -3.
O=C(/C=C\Nc1ccc2c(c1)OCO2)c1ccc(Cl)s1 was read as ERAP1 inh 1, FGF22 binding 43*, Casp6 inh -5 and SIRT5 inh -4.
Screening CC(C)N(C(=O)Nc1ccc2nsnc2c1)C(C)C returned ERAP1 inh -1, FGF22 binding 0, Casp6 inh 100* and SIRT5 inh 5.
`COCc1cc(C)nc(Sc2nc3c(c(=O)n(C)c(=O)n3C)n2C)c1C#N` gave ERAP1 inh 31*, FGF22 binding 0, Casp6 inh 3 and SIRT5 inh -2.
Screening O=C(Nc1ccccc1F)N[C@H]1CC[C@H](CCNC(=O)C2CCCC2)O[C@H]1CO returned ERAP1 inh 0, FGF22 binding 0, Casp6 inh -4 and SIRT5 inh -7.
For COc1cc(OC)cc(C(=O)N/N=C2/SCC(=O)N2Cc2ccco2)c1 the results were ERAP1 inh 0, FGF22 binding 0, Casp6 inh 7 and SIRT5 inh 4.
Screening C=CCOc1ccc(/C=C2\SC(=S)N(C(C(=O)O)c3ccccc3)C2=O)cc1 (stereo not given) returned ERAP1 inh 34*, FGF22 binding 0, Casp6 inh 25 and SIRT5 inh 8.
`O=C(O)CN1C(=O)C2C3C=CC(C3)C2C1=O` (stereo not given) gave ERAP1 inh 0, FGF22 binding 0, Casp6 inh 0 and SIRT5 inh 0.
For COc1ccc(S(=O)(=O)N(C)C[C@@H]2Oc3ccc(NC(=O)Nc4cccc5ccccc45)cc3C(=O)N([C@@H](C)CO)C[C@@H]2C)cc1 the results were ERAP1 inh -6, FGF22 binding 0, Casp6 inh 1 and SIRT5 inh 7.
Screening CC(C)(C)c1nc(SCC(=O)N2CC(=O)Nc3ccccc32)c2ccccc2n1 returned ERAP1 inh -1, FGF22 binding 44*, Casp6 inh -2 and SIRT5 inh -4.
CCn1c(C)[n+](CC)c2ccc(S(=O)(=O)NC)cc21 was read as ERAP1 inh 59*, FGF22 binding 0, Casp6 inh 0 and SIRT5 inh 0.
For O=C(COC(=O)c1cccc(S(=O)(=O)N2CCc3ccccc32)c1)NCc1ccco1 the results were ERAP1 inh 5, FGF22 binding 44*, Casp6 inh 1 and SIRT5 inh -6.
Screening O=C(NC[C@H]1CC[C@H]2[C@H](CN2Cc2cccc(Cl)c2)O1)C1CCOCC1 returned ERAP1 inh -1, Casp6 inh 1 and SIRT5 inh -4.
`CSCCC(NC(=O)COc1ccccc1)C(=O)OCCOc1ccc(C)cc1` (stereo not given) gave ERAP1 inh 0, FGF22 binding 0, Casp6 inh 4 and SIRT5 inh 1.
Screening CCN(CC)S(=O)(=O)c1ccc2c(c1)[nH]c(=S)n2CC returned ERAP1 inh 2, FGF22 binding 0, Casp6 inh 6 and SIRT5 inh 2.
For O=C(O)CCC(=O)Nc1sc2c(c1C(=O)Nc1ccccc1)CCCCC2 the results were ERAP1 inh 5, FGF22 binding 0, Casp6 inh 47* and SIRT5 inh -3.
`Cc1ccc(S(=O)(=O)Nc2ccc3c(c2)C(=O)N([C@@H](C)CO)C[C@H](C)[C@H](CN(C)S(=O)(=O)c2c(C)noc2C)O3)cc1` gave ERAP1 inh 0, FGF22 binding 0, Casp6 inh 3 and SIRT5 inh -6.
O=C(Nc1cccc(S(=O)(=O)N2CCOCC2)c1)C1CC1 was read as ERAP1 inh 2, FGF22 binding 0, Casp6 inh 2 and SIRT5 inh 23*.
Screening CN(Cc1ccccc1)S(=O)(=O)c1cccc(C(=O)O)c1 returned ERAP1 inh -3, FGF22 binding 0, Casp6 inh -2 and SIRT5 inh 31*.
Screening O=C(C[C@@H]1CC[C@@H](NC(=O)Cc2ccccn2)[C@@H](CO)O1)NCCCN1CCOCC1 returned ERAP1 inh -5, FGF22 binding 0, Casp6 inh -2 and SIRT5 inh 15*.
For COCc1[nH]nc2c1C(c1ccc(F)cc1)N(c1ccc(OC)cc1)C2=O (stereo not given) the results were ERAP1 inh -1, FGF22 binding 43* and Casp6 inh 1.
For CC(NC(=O)COc1ccc(N(C)S(=O)(=O)c2ccccc2)cc1)c1ccccc1 (stereo not given) the results were ERAP1 inh 2, FGF22 binding 43*, Casp6 inh 3 and SIRT5 inh 3.
CCCOc1ccc(-c2cn3ccccc3n2)cc1 was read as ERAP1 inh 0, FGF22 binding 43*, Casp6 inh -1 and SIRT5 inh -9.
For CCC(=O)N1[C@@H](CO)[C@@H](c2ccc(-c3ccccc3)cc2)[C@@H]1CN(CC)C(C)=O the results were ERAP1 inh -2, FGF22 binding 0, Casp6 inh -2 and SIRT5 inh -4.
Screening CCCNC(=O)[C@H]1[C@H](CO)[C@H]2Cn3c(ccc(-c4ccccc4OC)c3=O)[C@H]2N1CC returned ERAP1 inh -4, FGF22 binding 0, Casp6 inh 3 and SIRT5 inh 1.
`C[C@H]1CN([C@@H](C)CO)C(=O)c2cc(NC(=O)C3CC3)ccc2O[C@H]1CN(C)C(=O)Nc1ccc2c(c1)OCO2` gave ERAP1 inh -1, FGF22 binding -1, Casp6 inh -1 and SIRT5 inh -3.
Screening Cc1ccc(C)c(-n2c(SCC(=O)N3CCC(C(=O)O)CC3)nnc2-c2cccc(Cl)c2)c1 returned ERAP1 inh -2, FGF22 binding 44*, Casp6 inh 2 and SIRT5 inh -4.
